HP1b chromo inh: HP1-beta chromodomain-methylated histone interaction inhibition. AID 540317. AlphaScreen HP1-beta / biotin-H3K9me3 peptide binding. 0.56% of 390,000 active. P83916. Potency, µM (highest dose often 114 µM), inactives show at the top dose activity change, negative = inhibition, most hits filed as inhibitors; further: potency means the concentration at half of the fitted maximal effect; nearly all actives have a fitted effect of over 70% in size
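Compound inhibition of the preformed complex between 50 nM HP1-beta and 50 nM biotinylated H3K9me3 peptide was read by AlphaScreen. Buffer was PBS pH 7.4 with 0.01% Tween-20. Incubations ran 30 min at room temperature, with 10 ug/mL donor/acceptor beads.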
JMJD2A Tudor: inhibitors of human JMJD2A Tudor domain; Potency, µM (series often up to 114 µM), for the others: at the highest dose activity change, negative = inhibition, usual class: inhibitors; AID 504339; 4.4% of 390,000 active; O75164; AlphaScreen JMJD2A-Tudor / H3K4me3 peptide binding; further: potency means the concentration at half of the fitted maximal effect; on the % scale 0 is the no-effect control and ±100 the full control effect; nearly all actives have a fitted effect of over 50% in size
Six1-Eya2 blk: Six1/Eya2 interaction inhibition | AlphaScreen GST-Six1/His-Eya2 binding, biochemical; stronger effect = lower value | Q15475+O00167 | 0.56% of 360,000 active | activity change, % (no concentration beside the values); in the data active means activity change below about -65%; inconclusive means mostly about -30% to -63%; further: on the % scale 0 is the no-effect control and ±100 the full control effect
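AlphaScreen luminescence read after one hour at 37 °C in darkness. Pin-transferred compounds met GST-Six1 and His-Eya2 protein (5X stock 250 nM/500 nM) plus glutathione donor and Ni-chelate acceptor beads (5X, 50 ug/mL).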
BAZ2B inh: blocks human BAZ2B; Potency, µM (highest dose often 114 µM), inactives show top-dose activity change, negative = inhibition, actives largely listed as inhibitors; 4.4% of 360,000 active; AlphaScreen BAZ2B-H3K14Ac peptide displacement; Q9UIF8; further: potency means the concentration at half of the fitted maximal effect; on the % scale 0 is the no-effect control and ±100 the full control effect; nearly all actives have a fitted effect of over 60% in size
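BAZ2B (50 nM) with biotin-H3(5-23)K14Ac peptide (50 nM) in PBS pH 7.4, 0.01% Tween-20, preformed 30 min, then compound 30 min at room temperature; top concentration 110uM. AlphaScreen streptavidin donor/nickel chelate acceptor beads (10 ug/mL final), 20 min dark, signal read.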
G9a block: inhibitors of human histone lysine methyltransferase G9a; G9a H3K9 monomethylation, AlphaScreen, 2 h; Potency, µM (doses to about 102 µM), for the others: top-dose activity, negative = inhibition, usual class: inhibitors; 8.8% of 350,000 active; AID 504332; further: potency means the concentration at half of the fitted maximal effect; on the % scale 0 is the no-effect control and ±100 the full control effect; nearly all actives have a fitted effect of over 75% in size
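Quantitative HTS format: methyltransferase activity on a biotin-tagged H3K9 peptide is measured by AlphaScreen, using a rabbit anti-monomethyl-H3K9 antibody with streptavidin donor and anti-IgG acceptor beads. Final levels are 20 nM enzyme, 500 nM peptide, 20 uM SAM; 2 h RT.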
CtBP-E1A inh: blocks the CtBP interaction with E1A | AlphaScreen GST-E1A/His-CtBP binding, 1536-well; stronger effect = lower value | activity change, % (concentration not given with the values) | 0.49% of 340,000 active; in the data active means activity change below about -65%; inconclusive means mostly about -30% to -63%; further: on the % scale 0 is the no-effect control and ±100 the full control effect
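Steps: dispense buffer (Tris pH 8.0, NaCl 300 mM, TCEP 1 mM, BSA, Tween 20); add 5X protein mix (GST-E1A, His-CtBP, 125 nM each); pin 23 nL compound; 2 h at 37 °C, dark; add 5X beads (50 ug/mL); 1 h; read.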
The depositor's hits bear a star; ? = inconclusive; · = no result shown; [ ] = another dose, or the depositor's remark. An excerpt weighted towards active compounds, which were near 10% of everything screened. Unless noted, the call rests on the fitted dose curve; in most records, active means well fitted inhibition curve with a large enough effect; inconclusive means small, poorly fitted or top-dose-only effect; inactive means no such curve, though single readings can be large or run the other way.

SMILES	HP1b chromo inh	JMJD2A Tudor	Six1-Eya2 blk	BAZ2B inh	G9a block	CtBP-E1A inh
COc1ccc2[nH]c(C)c(CCNC(=S)Nc3ccc(C)cc3)c2c1	-23%	50µM*	-23	·	?	·
OC(c1cccc(Cl)c1)c1nccc2ccccc12 (configuration not stated)	39%	-30%	3	-31%	40µM*	4
COc1ccc(CC(=O)NCc2ccc3c(c2)CCN3C(C)=O)cc1	21%	-7%	·	0%	2%[59 µM]	·
CCOC(=O)c1ccc(N2C(=O)c3n[nH]c(-c4cccs4)c3C2c2cccc(F)c2)cc1 (configuration not stated)	20%	?	·	·	-46%[59 µM]	·
Cc1cc2oc(=O)cc(-c3ccccc3)c2c(C)c1-c1ccc(N(C)C)cc1	-12%	?	?	·	28µM*	-22
O=C(COc1ccc(F)cc1)Nc1nc(-c2ccccn2)cs1	1%	79µM*	-84*	?	45µM*	?
CCOc1ccc(C(N)=O)cc1OC	28%	-8%	-2	9%	10%[12.7 µM]	-5
COc1ccccc1-c1noc(-c2ccc(N3CCN(C)CC3)c([N+](=O)[O-])c2)n1	53%	-2%	·	1%	3%[59 µM]	·
O=C(C1CC1)N1CCN(c2ccc([N+](=O)[O-])cc2-n2cccc2)CC1	-36%	?	-16	45µM*	·	-22
CC(C)Cc1nnc(NC(=O)c2cccc(S(=O)(=O)N3CCN(C)CC3)c2)s1	25%	-4%	0	11%	40µM*	9
CCOC(=O)c1ccc(S(=O)(=O)N2CCN(CC(O)COc3cccc(C(C)=O)c3)CC2)cc1 (configuration not stated)	-13%	18µM*	-5	79µM*	-9%	-16
C=CCSc1nc2ccccc2c(=O)[nH]1	29%	-17%	1	-5%	14%	7
CCc1cccc(C)c1NC(=O)CCn1nc(C)c2c(C)n(-c3ccccc3)nc2c1=O	4%	-27%	·	-20%	-27%[59 µM]	·
O=C(O)c1ccccc1Nc1ccccc1	20%	-23%	4	-6%	24µM*	-2
CCC(C)OC(=O)/C(C#N)=C\c1ccc(-c2cccc(C(F)(F)F)c2)o1 (configuration not stated)	21%	-19%	·	-9%	-24%[59 µM]	·
Cc1ccc(NC(=O)CSc2nc3ccccc3nc2Cc2ccccc2F)cc1F	40%	-17%	·	-10%	?	·
Cc1cc(=O)[nH]c(N/N=C/c2c(O)n(-c3ccccc3)c(=O)c3ccccc23)n1	0%	?	-87*	40µM*	?	?
CCC(=O)N1c2ccc(S(=O)(=O)N3CCC(C)CC3)cc2CC1C (configuration not stated)	31%	-13%	·	·	9%[59 µM]	·
COc1ccc(CC(=O)N/N=C/c2ccc(-c3cccc(C(=O)O)c3)o2)cc1OC	10%	-25%	-24	-39%	40µM*	-4
Cc1ccc(C(=O)CC2(O)C(=O)N(C)c3ccccc32)o1 (configuration not stated)	41%	-21%	4	0%	50µM*	5
CCC(C)COC(=O)C(C#N)c1nc2ccccc2nc1N1CCCCC1 (configuration not stated)	47%	3%	-3	-7%	15%	2
Cc1ccc(O)c(C2=NNC(c3ccc(Cl)cc3)C2)c1 (configuration not stated)	33%	-34%	0	?	·	-12
CC(C)N1C(=S)N(Cc2ccco2)C(=O)C1CC(=O)Nc1ccccc1 (configuration not stated)	20%	-19%	-2	?	50µM*	-12

Bioassay records (PubChem)
